Mac1 fbg enh: increases human CD11b/CD18 adhesion to fibrinogen | P05107+P11215 | K562 CD11b/CD18 adhesion to fibrinogen, ATPlite luminescence | activation, % at 10 µM | hit rate 0.07% among 93,000;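 active = 10 µM primary screen giving 50% or more activity, confirmed by 40% or more on retest at that dose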
CYP2C19 inhib: blocks human cytochrome P450 2C19; CYP2C19 Supersomes, luciferin-H EGE luminescence, 30 min; hit rate 21% among 96,000; inhibition, % at 5 µM;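 active = CYP2C19 inhibition above a set limit at 5 µM in the primary screen, cut at about 50% in these data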
Target sequence (P33261 whole entry, looked up): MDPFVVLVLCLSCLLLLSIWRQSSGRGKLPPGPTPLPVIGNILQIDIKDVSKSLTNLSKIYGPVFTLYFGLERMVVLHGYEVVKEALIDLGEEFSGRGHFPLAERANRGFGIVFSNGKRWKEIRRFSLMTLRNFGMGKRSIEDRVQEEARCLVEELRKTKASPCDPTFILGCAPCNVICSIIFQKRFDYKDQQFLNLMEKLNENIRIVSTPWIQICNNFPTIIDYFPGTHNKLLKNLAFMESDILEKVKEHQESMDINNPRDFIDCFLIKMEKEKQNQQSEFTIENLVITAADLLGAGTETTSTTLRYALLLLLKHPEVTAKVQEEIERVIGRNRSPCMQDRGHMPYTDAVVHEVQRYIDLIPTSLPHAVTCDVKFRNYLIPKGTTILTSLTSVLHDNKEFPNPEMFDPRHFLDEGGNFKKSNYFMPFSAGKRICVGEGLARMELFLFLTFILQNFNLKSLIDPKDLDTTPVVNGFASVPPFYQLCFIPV
CYP2C9 inhib: human CYP2C9 inhibition; CYP2C9 Supersomes, luciferin-H conversion, luminescence; hit rate 20% among 96,000; inhibition, % at 5 µM;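 active = blocking of liver enzyme CYP2C9 beyond about 50% at 5 µM, limit read from the data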
CYP2C19 activ: increases human CYP2C19 enzyme activity; P33261; recombinant CYP2C19, luciferin-H EGE luminescence; stronger effect = higher value; 0 = fully inhibited enzyme, 1 = untreated enzyme; AID 1025; activation factor at 5 µM; 96,000 tested, under 10 active;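 active = activation factor of at least 2 at 5 µM in the primary screen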
CD11b adhes inh: CD11b/CD18-fibrinogen binding inhibition | P05107+P11215 | K562 CD11b/CD18 adhesion to fibrinogen, ATPlite luminescence; Mn2+ added to activate the integrin | inhibition, % at 10 µM | hit rate 0.54% among 93,000;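 active = primary inhibition of 50% or more at 10 µM, then 40% or more on retest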
CYP2C9 act: CYP2C9 (human) activation. hit rate 1.4% among 96,000. P11712. recombinant CYP2C9, luciferin-H conversion, luminescence; stronger effect = higher value; factor 1 = untreated enzyme, 0 = blocked. activation factor at 5 µM;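 active = activation factor of 2 or more for CYP2C9 at a 5 µM dose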
Large screens that a line does not name were inactive. This is a sample that favours compounds with a hit; in the whole collection about 28% have one here.

CCCNC(=O)C1CCN(c2nc(C)cc(C)n2)CC1	none
Cc1ccccc1NC(=O)C1CCCN(S(=O)(=O)c2c(C)noc2C)C1 (stereo unspecified)	none
CCOC(=O)N(C)c1ccc(C(O)(C(F)(F)F)C(F)(F)F)cc1	none
Fc1ccc(/C=N/n2c(-c3cccs3)n[nH]c2=S)cc1	none
COc1ccccc1CNC(=O)C1CC(=O)N(C2CCCC2)C1 (stereo unspecified)	none (no result: Mac1 fbg enh, CD11b adhes inh)
COCCn1c(SCc2cccnc2)nnc1-c1c[nH]c2ccccc12	CYP2C19 inhib 75, CYP2C9 inhib 55
O=C(CN1C(=O)c2ccccc2S1(=O)=O)c1ccccc1	none
N#CC(C(=O)NCCc1ccccc1)c1nc2ccccc2nc1N1CCCCC1 (stereo unspecified)	none
CC(C)CC(OC(=O)c1cccs1)C(=O)NCC1CCCO1 (stereo unspecified)	CYP2C19 inhib 58, CYP2C9 inhib 84
COc1ccc(C(N)CCc2ccco2)cc1 (stereo unspecified)	none
CCCC(NS(=O)(=O)c1ccc(Br)cc1)C(=O)O (stereo unspecified)	none
COc1ccc(Cc2nnc(SCc3nc4ccccc4c(=O)[nH]3)o2)cc1	none
Cc1sc2nc(C3CC3)nc(SCC(=O)N3CCc4ccccc4C3)c2c1C	CYP2C19 inhib 65, CYP2C9 inhib 85
CCOC(=O)C1CCN(C(=O)COc2cccc(C)c2)CC1	CYP2C19 inhib 81 (no result: Mac1 fbg enh, CD11b adhes inh)
Cc1nc2ccc(NC(=O)Cc3cccs3)cc2s1	CYP2C19 inhib 59, CYP2C9 inhib 65
CC(C)(C)NC(=O)c1cccc(NC(=O)c2cccc(O)c2)c1	none (no result: Mac1 fbg enh, CD11b adhes inh)
COc1ccc(C2C(C#N)=C(N)N(c3sc4c(c3C#N)CCCC4)C3=C2C(=O)CC(C)(C)C3)cc1 (stereo unspecified)	none
Cc1cccc(C)c1NC(=S)NNc1ncc(C(F)(F)F)cc1Cl	CYP2C19 inhib 75
O=C(CN1C(=O)c2ccccc2C1=O)NCc1ccncc1	none
O=C(CCCc1ccccc1)NCc1cccnc1	CYP2C19 inhib 91
CCC(c1nnc(SCC(=O)Nc2ccc(Cl)cc2C(F)(F)F)n1C1CCCCC1)N(C)C (stereo unspecified)	none (no result: CYP2C19 inhib, CYP2C9 inhib, CYP2C19 activ, CYP2C9 act)
Cn1cnnc1SCC(=O)N1CCC(Cc2ccccc2)CC1	CYP2C19 inhib 77.1
COc1ccc(-n2c(Cc3cccn3C)nnc2SCC(=O)Nc2ccccc2C)cc1	none
Cc1ccccc1CSc1ccc(-c2ccc3c(c2)OCO3)nn1	none (no result: CYP2C19 inhib, CYP2C9 inhib, CYP2C19 activ, CYP2C9 act)
CC(C)NC(=O)c1onc(CSc2ccc(F)c(F)c2)c1C(=O)O	CYP2C9 inhib 76.2 (no result: Mac1 fbg enh, CD11b adhes inh)
COc1ccc(N(CC(=O)NN=C2CCCCCCC2)S(=O)(=O)c2ccccc2)cc1	none
COC(=O)CCN(C1CCCCC1)S(=O)(=O)c1ccc(S(=O)(=O)NC2CCCCC2)cc1	CYP2C19 inhib 97, CYP2C9 inhib 100
CC1(C)CC(=O)C=C(NCCc2ccc(S(N)(=O)=O)cc2)C1	none
NC(=O)c1oc2ccc(Cl)cc2c1NC(=O)CN1CCOCC1	CYP2C19 inhib 51.8
COC(=O)C(NC=O)C(O)(Cc1ccccc1)C(F)(F)F (stereo unspecified)	CYP2C19 inhib 57
CSc1ncc(Cl)c(C(=O)Nc2ccc(S(=O)(=O)N3CCOCC3)cc2)n1	none
COc1ccc2nc(NC(=O)C3CCCN3S(=O)(=O)c3ccc(C)cc3)sc2c1 (stereo unspecified)	CYP2C19 inhib 68
CNc1c([N+](=O)[O-])cnn1-c1ccc(C)cc1	none
COc1ccc(S(=O)(=O)NCCCCCC(=O)NCCCN2CCOCC2)cc1	none
CCc1ccc(-c2cc(C(F)(F)F)n3nc(C(=O)Nc4cnn(Cc5ccc(C)cc5)c4)cc3n2)s1	none
Cc1ccc2[nH]c(=O)c(CN(CC3CCCO3)S(=O)(=O)c3cccc4nsnc34)cc2c1 (stereo unspecified)	CYP2C19 inhib 79, CYP2C9 inhib 91
Cc1ccccc1NC(=S)NNc1ncc(C(F)(F)F)cc1Cl	CYP2C19 inhib 77
O=C(Nc1ccccc1)c1ccc(CSc2ncccn2)cc1	none (no result: Mac1 fbg enh, CD11b adhes inh)
Cc1ccc(NC(=O)c2sc(Cl)nc2-c2ccccc2)cc1C	none
O=C(O)c1[nH]c2ccc(Cl)cc2c1CC(=O)N1CCN(c2ccccc2)CC1	none
